Sampled rows, rich in hits. Any-hit rate of the full collection: about 4.6%.
D1 PAM = Potentiators of Human D1 Dopamine Receptor: qHTS. AID 504651, 2011. 0.036% of 360,000 active. HEK293 TREx D1 cells, calcium flux, dopamine EC20 potentiation. D(1A) dopamine receptor (Homo sapiens), P21728. potentiation, % at 10 µM; in the data active = potentiation above about 30%
Target sequence (P21728 whole entry, looked up): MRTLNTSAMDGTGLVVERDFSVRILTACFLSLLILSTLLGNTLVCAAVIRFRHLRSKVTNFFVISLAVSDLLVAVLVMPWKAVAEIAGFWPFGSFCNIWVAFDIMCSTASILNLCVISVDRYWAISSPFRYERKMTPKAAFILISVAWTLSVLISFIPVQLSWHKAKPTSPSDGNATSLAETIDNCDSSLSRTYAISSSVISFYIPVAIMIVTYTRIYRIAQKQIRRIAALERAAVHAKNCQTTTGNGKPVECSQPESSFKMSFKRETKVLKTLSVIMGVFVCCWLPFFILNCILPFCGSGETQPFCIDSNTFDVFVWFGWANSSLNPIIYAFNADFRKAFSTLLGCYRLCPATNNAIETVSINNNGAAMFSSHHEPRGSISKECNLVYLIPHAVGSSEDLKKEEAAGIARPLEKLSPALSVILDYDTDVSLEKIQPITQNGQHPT
TRHR ag = qHTS for Small Molecule Agonists and Allosteric Enhancers of Human TRH Receptor: Primary Screen for Agonists | Thyrotropin-releasing hormone receptor (Homo sapiens), P34981 | TRHR cells, calcium flux fluo-8, FDSS agonist mode | activation, % at 2 µM | 0.18% of 360,000 active | AID 493084, 2011
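Agonist-mode FDSS calcium read (Ex 480/Em 530, 1 s cycles) in 1536-well TRHR cells with fluo-8 dye, after 10-cycle baseline and 23 nL compound addition; TRH at EC20 (10 nM final) added afterwards for the enhancer phase.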
TRHR enhancer = qHTS for Small Molecule Agonists and Allosteric Enhancers of Human TRH Receptor: Primary Screen for Enhancers; Thyrotropin-releasing hormone receptor (Homo sapiens), P34981; TRHR cells, fluo-8 calcium fluorescence, EC20 TRH enhancement; enhancement, % at 2 µM; 0.66% of 360,000 active; AID 493056, 2011; in the data active = enhancement above about 30%
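Enhancer read-out: after compound pinning and an initial kinetic agonist-mode read, an EC20 of TRH (10 nM final) was injected and fluo-8 calcium signal (Ex 480/Em 530) followed at 1 s/cycle for 100 cycles in TRHR-expressing cells.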
D1 agonist = Allosteric Agonists of the Human D1 Dopamine Receptor: qHTS | 1% of 360,000 active | HEK293 T-REx D1 cells, calcium flux, agonist mode | activation, % at 2 µM | AID 504660, 2011
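Tetracycline-induced HEK293 TREx D1 cells, force-coupled to calcium signalling, were dye-loaded with a no-wash calcium kit. Compound was pin-added after a 10 s baseline. Fluorescence was read kinetically at 1 cycle/s for 180 s, with calcium rises flagged as agonism.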
D1 antagonist = Antagonist of Human D 1 Dopamine Receptor: qHTS; HEK293 TREx D1 cells, calcium flux, dopamine EC80; stronger effect = lower value; D(1A) dopamine receptor (Homo sapiens), P21728; 3.2% of 360,000 active; activity change, negative = inhibition, % at 10 µM; AID 504652, 2011; in the data active = activity change below about -30%
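HEK293 T-REx cells expressing inducible, force-coupled D1 receptor; no-wash Ca dye, 30–90 min RT. Cmpd → 180 s read at 1 Hz → EC80 DA → 180 s read.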
Numbers stand for hits; . = inactive; / = no result shown; ! = not active in a repeat. Cut-off read from the data, not from the text of the source, unless noted: active = activation above about 30%; inactive = the rest.

SMILES | D1 PAM | TRHR ag | TRHR enhancer | D1 agonist | D1 antagonist
CC(Oc1cccc(Cl)c1)C(=O)Nc1ccccc1N1CCCC1 (stereo not given) | . | . | . | . | .
Cc1noc(/C=C/c2ccc(-c3ccccc3Cl)o2)c1[N+](=O)[O-] | . | 31.8 | . | 133.5 | .
COc1cccc(CNC(=O)c2ccc3c(c2)nc2n3CCOC2)c1OC | . | . | . | . | .
Cc1noc(/C=C/c2cccnc2)c1[N+](=O)[O-] | . | . | . | . | .
CCCOC(=O)c1ccc(NC(=O)c2ccc(Br)o2)cc1 | . | . | . | . | -32
O=C(CC(c1cccs1)N1Cc2ccccc2C1=O)Nc1ccccc1F (stereo not given) | . | . | . | . | .
CC(C)(C)OC(=O)Cc1nnc(-c2cc3ccccc3[nH]2)o1 | . | . | . | . | .
CC(C)(C)c1ccc(C(=O)NCC(c2cccs2)S(=O)(=O)c2ccccc2)cc1 (stereo not given) | . | . | . | . | /
C#CCOCCOCCOCCNc1nc(N2CCN(C(=O)CCCCCCCCCCNC(=O)Cn3cc(CCCCCN)nn3)CC2)nc(N2CCN(C(=O)CCCCCCCCCCNC(=O)Cn3cc(C[C@@H](C)O)nn3)CC2)n1 | 43 | . | . | . | .
COC(=O)c1c(C)n(-c2ccc(C)cc2)c2ccc(O)cc12 | . | . | . | . | -61.7
Cc1ccccc1-n1c(C)nnc1SCc1nc2ccccc2s1 | . | . | . | . | .
CC(C)(C)OC(=O)NCCc1nnc(SCc2ccccc2)o1 | . | . | . | . | .
Cc1nnsc1NC(=O)OCc1ccc(C(C)(C)C)cc1 | . | . | . | . | -32.4
Cc1ccc(S(=O)(=O)N(C)c2cc(S(=O)(=O)N3CCOCC3)c(C)cc2C)cc1 | . | . | . | . | .
CNS(=O)(=O)c1cccc(C(=O)NCC(c2ccco2)N(C)C)c1 (stereo not given) | . | . | . | . | -35
CCCCNS(=O)(=O)c1ccc(S(=O)(=O)N2CCC3(CC2)OCCO3)cc1 | . | . | . | . | -45.8
COCc1c(C(=O)N/N=C/c2ccc(C)o2)nnn1-c1nonc1N | / | . | . | . | .
Cc1ccc(S(=O)(=O)N(CC(=O)NCCc2ccc(Cl)cc2)c2ccccc2C)cc1 | . | . | . | . | .
Cc1cc(-c2nnc(SCC(=O)Nc3ccccc3C(F)(F)F)o2)c(C)n1-c1ccccc1 | . | . | . | 52.0 | .
Cc1ccc(NC(=O)NC2CC(=O)N(c3ccc4c(c3)OCCO4)C2)c(C)c1 (stereo not given) | . | . | . | . | -47
Cc1cc(C)n(CCN(C)C(=O)c2cc(COc3c(F)cccc3F)on2)n1 | . | . | . | . | -50
O=C(CSCc1c(Cl)cccc1Cl)NCc1ccco1 | . | . | . | . | -31.0
CCCN(CCC)c1nc(-c2ccccc2F)nc2ccccc12 | . | . | . | 39 | .
CC(=O)Nc1ccc(NC(=O)c2ccc3c(c2)N(Cc2cccc(Cl)c2)C(=O)c2ccccc2S3(=O)=O)cc1 | . | . | . | . | .
COc1ccc2c(c1)cc1c(=O)n(CC(=O)NC3CCCCC3)nc(C)n12 | . | . | . | . | .
SMILES | D1 PAM | TRHR ag | TRHR enhancer | D1 agonist | D1 antagonist
CN(C)C(=N)c1n[nH]nc1SCc1ccc(Cl)c(Cl)c1 | . | . | . | . | -36
CSC1=NC(C)(C)CC2(C)Nc3ccccc3N12 (stereo not given) | . | . | . | . | -32.4
O=C(O)c1ccccc1C(=O)c1cccc2ccccc12 | . | . | . | . | -37
COc1ccc(S(=O)(=O)N(C)CC(=O)NCCC2=CCCCC2)cc1 | . | . | 35 | . | .
O=C(NCc1ccccc1Cl)c1nnc(CS(=O)(=O)c2ccccc2)o1 | . | . | 30.8 | . | .
CCN(CC)S(=O)(=O)c1ccc2c(c1)N(CC(=O)Nc1cccc(C#N)c1)C(=O)CO2 | . | . | . | . | .
CCOc1ccccc1NC(=O)c1ccc2c(c1)CCN2S(C)(=O)=O | . | . | . | . | .
CC(=O)c1c(Cl)nc2ccc(Br)cc2c1-c1ccccc1 | . | . | 35.0 | . | .
Cc1ccc2nc(N(CCCN(C)C)C(=O)c3ccc(S(=O)(=O)N4CCCCCC4)cc3)sc2c1 | . | . | . | 37.6 | .
O=S(=O)(Nc1cccc2ccccc12)c1ccc2ccccc2c1 | . | . | . | . | .
COc1ccc(NC(=O)Cn2nnc(C(=O)Nc3ccccc3C)c2N)cc1 | . | . | . | . | -64.4
O=C(O)CC1S/C(=N/N=C/C=C/c2ccccc2)NC1=O (stereo not given) | . | . | . | . | .
Cc1ccc(C)c(CN2C(=O)C3(c4ccccc42)N(c2ccc(Cl)cc2)C(=O)CS3(=O)=O)c1 (stereo not given) | . | . | . | . | .
O=C(NNS(=O)(=O)c1ccccc1)c1ccc(F)cc1 | . | . | . | . | .
O=C(NC(=S)NCc1ccco1)c1ccccc1 | . | . | . | . | -31.4
CCc1ccc(-c2cc(C)no2)cc1S(=O)(=O)N1CCCN(Cc2ccc(F)cc2)C1 | . | . | . | . | -31
CCCCCCOc1ccc(N2C(=O)CC(SCCN)C2=O)cc1 (stereo not given) | . | . | . | 64.3 | .
CNC(=O)c1c(NC(=O)c2ccc(S(=O)(=O)N3CCCC3)cc2)sc2c1CCN(C(C)C)C2 | . | 47 | . | 89 | .
CCCN1C2CCCC1CC(NC(=O)c1cc(OC)cc(OC)c1)C2 (stereo not given) | . | . | . | . | -34.2
Nc1nc(CSc2nnnn2-c2ccccc2)nc(N2CCCc3ccccc32)n1 | . | . | . | . | .
O=C(Cn1nc(-c2ccccc2)nc(Cc2ccccc2)c1=O)Nc1ccccc1 | . | . | . | . | .
CCOc1cc(CNC(=O)Cn2ncn3c(cc4cc(F)ccc43)c2=O)cc(OCC)c1OCC | . | . | . | . | .
COc1ccc(-c2[nH]ncc2C(=O)NCc2ccc(F)cc2)cc1 | . | . | . | . | .
CSc1ncc(C(=O)NCc2ccc(C)cc2)c(-c2ccccc2)n1 | . | . | . | . | .
Cc1c(Cl)cccc1NC(=O)C(=O)NCCc1csc(-c2cccc(F)c2)n1 | . | . | . | . | .
CCOCCCNC(=O)C1CCN(c2nc3ccc(C)cc3[nH]2)CC1 | . | . | . | . | -46
O=S(=O)(Nc1ccc(-c2ccc(N3CCCCC3)nn2)cc1)c1ccc(OC(F)(F)F)cc1 | . | . | . | . | .
CCC(Sc1nc2cc(OC)c(OC)cc2c(=O)n1CCc1ccc(OC)c(OC)c1)C(=O)NCCOC (stereo not given) | . | . | . | . | -30
